Screens deposited in PubChem BioAssay by National Center for Advancing Translational Sciences (NCATS).
TDP1 cell noCPT – qHTS for Inhibitors of human tyrosyl-DNA phosphodiesterase 1 (TDP1): qHTS in cells in absence of CPT; DT40 Tdp1-/- hTDP1 cells, no CPT, ATP luminescence, 48 h; Potency, µM (doses to about 46.2 µM), without a hit: at the highest dose activity change, negative = growth inhibition, usual class: inhibitors; 15% of 420,000 active; note: potency is the fitted concentration of half-maximal effect; nearly all actives have a fitted effect of over 55% in size
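Luminescent ATP content (CellTiter-Glo) served as the growth readout. Knockout chicken DT40 cells expressing human TDP1 were exposed to compounds without camptothecin for a minimum 48 hr at 37 °C.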
Giardia kill – Small Molecules that selectively kill Giardia lamblia: qHTS. Giardia lamblia trophozoite viability. activity change, % at 7.66 µM, hits read low. 0.15% of 340,000 active; in the data active = activity change below about -80%; inconclusive = between about -30% and that limit;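 note: parasites exposed to compound for two days anaerobically before the ATP read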
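Trophozoite viability was measured as ATP-dependent luminescence, read 15-30 min after reagent addition. Before that, parasites at 100 cells/well were exposed to compounds for 48 h, anaerobically, at 37 deg C.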
DT40 TDP1 CPT – qHTS for Inhibitors of human tyrosyl-DNA phosphodiesterase 1 (TDP1): qHTS in cells in presence of CPT. chicken DT40 Tdp1-/-;hTDP1 cells + 20 nM CPT, ATP luminescence, 48 h. Potency, µM (series often up to 46.2 µM), for the others: top-dose activity change, negative = growth inhibition, most hits filed as inhibitors. 12% of 420,000 active. AID 686979, 2013; note: potency is the fitted concentration of half-maximal effect; nearly all actives have a fitted effect of over 55% in size
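Chicken DT40 Tdp1-/- cells complemented with human TDP1, 400 cells/well, exposed to compounds plus 20 nM camptothecin for at least 48 h at 37 C; viability read as ATP content by CellTiter-Glo luminescence.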
TDP1 inh – qHTS Assay for Inhibitors of Tyrosyl-DNA Phosphodiesterase (TDP1); 0.28% of 350,000 active; recombinant TDP1, AlphaScreen DNA substrate cleavage; Potency, µM (highest dose often 130 µM), inactives show at the highest dose activity change, negative = inhibition, actives largely listed as inhibitors; Tyrosyl-DNA phosphodiesterase 1 (Homo sapiens), Q9NUW8; note: potency is the fitted concentration of half-maximal effect; nearly all actives have a fitted effect of over 40% in size
Target sequence (Q9NUW8 whole entry, looked up): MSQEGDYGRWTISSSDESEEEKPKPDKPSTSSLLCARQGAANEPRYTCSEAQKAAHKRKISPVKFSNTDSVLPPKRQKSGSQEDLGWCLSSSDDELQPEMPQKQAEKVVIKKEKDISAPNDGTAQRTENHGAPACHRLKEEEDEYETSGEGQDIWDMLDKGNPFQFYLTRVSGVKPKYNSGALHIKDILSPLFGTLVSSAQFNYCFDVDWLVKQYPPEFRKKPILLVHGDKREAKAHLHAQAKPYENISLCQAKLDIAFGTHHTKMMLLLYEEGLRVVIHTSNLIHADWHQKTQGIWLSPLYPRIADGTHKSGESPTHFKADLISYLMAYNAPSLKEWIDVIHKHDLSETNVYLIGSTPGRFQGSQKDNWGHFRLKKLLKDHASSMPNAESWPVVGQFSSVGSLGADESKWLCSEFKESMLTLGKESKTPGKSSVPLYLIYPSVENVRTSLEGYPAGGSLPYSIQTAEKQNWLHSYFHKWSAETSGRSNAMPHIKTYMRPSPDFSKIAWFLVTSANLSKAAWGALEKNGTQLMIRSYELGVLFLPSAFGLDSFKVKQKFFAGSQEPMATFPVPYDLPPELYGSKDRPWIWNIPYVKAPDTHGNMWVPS
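E. coli-derived human Tdp1, 1 nM final. Cpd preinc 15 min RT; substrate 15 nM final, 5 min RT; AS bead mix 10 ug/ml final, 10 min RT. Signal loss = tyrosine-FITC cleavage. No-enzyme wells = max signal.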
ELG1 repair inh – qHTS screen for small molecules that inhibit ELG1-dependent DNA repair in human embryonic kidney (HEK293T) cells expressing luciferase-tagged ELG1; 2.3% of 330,000 active; Potency, µM (titrated, usually from 46.1 µM), for the others: at the highest dose activity change, negative = inhibition, actives largely listed as inhibitors; AID 504467, 2011; HEK293T ELG1-luciferase reporter, luminescence, 16 h; DNA damage induced by 5-fluorouridine; note: potency is the fitted concentration of half-maximal effect; nearly all actives have a fitted effect of over 55% in size
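5-Fluorouridine DNA damage + compound/DMSO, 2,000 cells/well, 16 h, 37 °C/5% CO2. ONE-Glo, 30 min RT, luminescence. Readout = decrease in reporter signal.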
IL-1B inflam inh – qHTS for Inhibitors of Inflammasome Signaling: IL-1-beta AlphaLISA Primary Screen; 4.7% of 360,000 active; activity change, % at 57.5 µM; AID 743279, 2014; THP-1 LPS/ATP IL-1B secretion, AlphaLISA, 16 h; hits give low values; in the data active = activity change below about -50%; inconclusive = mostly about -30% to -49%
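THP-1 cells pretreated 1 hr with compounds (up to 57.5 uM final), then stimulated with LPS (250 ng/mL final) plus ATP (1.25 mM final); secreted IL-1B measured by AlphaLISA after 16 hr, decreased signal indicating inhibition.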
Numbers without * were called inactive; u = inconclusive; x = no result shown; [ ] = another dose, or the depositor's remark. A selection: hits, their analogues and other compounds. The true share with any hit is near 19%. Unless noted, calls come from the whole dose curve; as a rule, active = well fitted curve in the direction sought with a large enough effect; inconclusive = small, poorly fitted or top-dose-only effect, or another doubt; inactive = no such curve, though single readings can be large; an effect the other way counts as inactive or inconclusive. % is set by controls: 0 for no effect and ±100 for the full control effect.

SMILES	TDP1 cell noCPT	Giardia kill	DT40 TDP1 CPT	TDP1 inh	ELG1 repair inh	IL-1B inflam inh
N#C/C(=C\c1ccccn1)c1ccccn1	15µM*	3	23µM*	x	u	-94*
O=C(c1ccccc1)C(CCc1ccccn1)CCc1ccccn1	16µM*	3	u	x	x	-16
CCOC(=O)C1CCCN(C(=O)c2ccc3ncsc3c2)C1 (stereo not given)	-10%	-6	-20%	1%	-7%	-1
COc1cccc(NC(=O)c2cn(C)c(=O)c3cc(OC)c(OC)cc23)c1	15µM*	1	8.2µM*	1%	-26%	8
CCOc1ccc2oc(C(=O)NNC(=O)c3ccccc3O)c(C)c2c1	26µM*	9	u	x	16%	31
Cn1nnnc1Sc1ncnc2scc(-c3ccc(C(F)(F)F)cc3)c12	x	6	x	6%	6.5µM*	x
CC(C)c1ccc(NC2CCCN(C(=O)CCN3CCOCC3)C2)cc1 (stereo not given)	-2%	13	-15%	9%	1%	24
COC(=O)c1ccc2nc(-c3ccc(OC)c(OC)c3)c(CC3CCCCC3)n2c1	18µM*	x	u	x	x	28
COc1ccc2c(c1)C(=O)N(Cc1ccccc1)C(=O)C2(C)C	-30%	-13	-2%	x	-2%	-15
CCN(CC(=O)Nc1ccc2c(c1)OCCO2)C(=O)c1ccc(Cl)cc1Cl	u	0	u	x	u	-11
CN(C)/C=N/c1ncn(-c2ncc(C(F)(F)F)cc2Cl)n1	-5%	-30	25%	5%	u	-5
C=Cc1ccc(C=C)cc1	x	x	x	-7%	x	x
COc1cc(NS(C)(=O)=O)ccc1Nc1c2ccccc2nc2ccccc12	0.13µM*	-13	0.21µM*	12%	u	-105*
CCOC(=O)C1CC(C)=C(C)CC1C(=O)O (stereo not given)	-23%	3	-2%	-1%	0%	0
COc1ccc(-c2cc(C(=O)N3CCN(c4cccc(C)c4C)CC3)c3ccccc3n2)cc1OC	13µM*	4	u	-6%[0.505 µM]	u	-9
COc1ccc(-c2cc(C(F)(F)F)c3c(n2)sc2c(O)cc(=O)[nH]c23)c(OC)c1	u	-1	-4%	0%	-13%	0
CCNC(=O)C1(C)CCN(Cc2ccc(OC(F)(F)F)cc2)C1 (stereo not given)	-26%	x	-24%	x	x	0
CCc1ccccc1Nc1sc(C(=O)c2ccccc2)c(N)c1S(=O)(=O)c1ccccc1	u	x	u	5%	x	x
Cc1ccc(CSc2nc3cccnc3n2Cc2ccc(C(=O)NCCc3ccccc3)cc2)cc1	-7%	x	-15%	1%	x	x
CCNC(=S)N1CCN(c2nc(-c3ccc(F)cc3)cs2)CC1	u	-24	u	5%	u	-4
Cn1c(=O)c2c(nc(Oc3cccc(Br)c3)n2C)n(C)c1=O	-8%	-1	-17%	6%	u	10
COc1ccc(CNC(=O)CN(c2cc(C(F)(F)F)ccc2Cl)S(C)(=O)=O)cc1	u	x	-28%	x	x	x
CCOc1ccc(OCC)c(Nc2cc(C)nc3ncnn23)c1	-12%	-3	1%	0%	u	-11
CCN(CC)C(=O)[C@H]1C[C@H](CC(=O)NCc2ccc(OC)c(OC)c2)C(=O)N2CCc3c([nH]c4cc(CCC(=O)N(C)C)ccc34)[C@]12C	1%	-9	2%	-1%[56.1 µM]	4%	-22
CCc1cccc(C)c1NC(=O)CCCn1c(C)c2cnn(-c3ccccc3)c(=O)c2c1C	u	x	u	5%	x	x
SMILES	TDP1 cell noCPT	Giardia kill	DT40 TDP1 CPT	TDP1 inh	ELG1 repair inh	IL-1B inflam inh
CC(C)n1c(=O)c2ccccc2n1Cc1cn(Cc2cccs2)nn1	-18%	x	4%	x	x	-9
COc1ccc(N(C(=O)c2ccncc2)S(=O)(=O)c2ccc3c4c(cccc24)C(=O)N3C)cc1	u	-15	18µM*	-5%	-7%	-14
COc1cc2nc(N3CCCN(C)CC3)nc(NC3CCN(C)CC3)c2cc1OC	18µM*	x	13µM*	x	x	x
Cc1ccc(SCC(=O)N(Cc2nc(-c3ccccc3)no2)C(C)C)cc1	u	10	18µM*	-5%	-29%	u
Cc1ccc(C)c(Cn2c(=O)n(CCCC(=O)NCc3ccco3)c(=O)c3sccc32)c1	12µM*	-2	23µM*	4%	u	13
CCOc1cccc2c1OC1(C)CC2NC(=O)N1c1cccc(C(=O)N2CCN(c3ccccn3)CC2)c1 (stereo not given)	-20%	0	-23%	5%	2%	-66*
O=C(NCc1ccc(Cl)cc1)C1CCCN(c2ncnc3onc(-c4ccc(F)cc4)c23)C1 (stereo not given)	23µM*	x	21µM*	1%	x	x
O=C(NCc1ccccc1)c1nc(-c2c(F)cccc2F)oc1-c1ccccc1	18µM*	x	u	x	x	5
CCC1CCc2sc(C(=O)NNC(=S)NCC3CCCO3)cc2C1 (stereo not given)	u	-21	u	-1%	9%	22
COc1ccc(NC(=O)CCc2nnc3ccc(N4CCC5(CC4)OCCO5)nn23)cc1	3%	3	-9%	8%	-1%	0
COc1ccc(-c2cc3ccccc3oc2=O)cc1NC(=S)NC(=O)c1ccc2c(c1)OCCO2	9.2µM*	-16	12µM*	2%	u	-15
Cc1c2cnn(CC(=O)N3CCN(c4ccccc4)CC3)c(=O)c2c(C)n1Cc1ccc(F)cc1	13µM*	x	21µM*	3%	x	x
Cc1cc(NC(=O)CSc2nnc(-c3ccc([N+](=O)[O-])cc3)o2)no1	3%	5	-4%	3%	10%	-4
CC1=C(C(=O)N(C)C)CC(CC(=O)NC2CC2)C(=O)N1CCC1=CCCCC1 (stereo not given)	-18%	x	-12%	x	x	11
CC(=O)CC(=O)Nc1ncccn1	-16%	2	5%	-4%	-6%	-1
Cc1cccc(-c2noc(-c3ccc(N4CCOCC4)c([N+](=O)[O-])c3)n2)c1	18µM*	x	u	9%	x	x
Cc1ccc(-n2ncc3c(Nc4ccc5c(c4)OCCO5)ncnc32)cc1C	18µM*	x	21µM*	8%	x	x
